Screening results (PubChem)
A selection: hits, their analogues and other compounds. The true share with any hit is near 19%.
TGFb SMAD3 inh: blocks TGF-b signaling; HepG2 CAGA-GFP TGF-b/SMAD3 reporter, GFP fluorescence, 18 h; TGF-beta stimulated, 500 pg/mL final; actives 1.2% (n = 410,000); Potency, µM (doses to about 46.1 µM), inactives show top-dose activity, negative = inhibition, usual class: inhibitors; AID 588855; note: potency is the fitted concentration of half-maximal effect; % is set by controls: 0 for no effect and ±100 for the full control effect; nearly all actives have a fitted effect of over 65% in size
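Inhibition was scored as loss of TGF-beta-induced (500 pg/mL final, 18 hours, 37 degrees C) GFP in HEPG2 cells carrying a CAGA-GFP reporter, in DMEM with 1% FBS. Well GFP was summed per cell; Activity was normalised to unstimulated and stimulated DMSO wells, then concentration-response fitting.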
IL-1B inflam inh: blocks inflammasome-driven IL-1 beta release; THP-1 LPS/ATP IL-1B secretion, AlphaLISA, 16 h; hits give low values; activity change, % at 57.5 µM; actives 4.7% (n = 360,000); in the data active = activity change below about -50%; inconclusive = mostly about -30% to -49%; note: % is set by controls: 0 for no effect and ±100 for the full control effect
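THP-1 cells pretreated 1 hr with compounds (up to 57.5 uM final), then stimulated with LPS (250 ng/mL final) plus ATP (1.25 mM final); secreted IL-1B measured by AlphaLISA after 16 hr, decreased signal indicating inhibition.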
TDP1 cell CPT: growth inhibition of DT40 Tdp1-/-;hTDP1 cells with camptothecin (screen for TDP1 inhibitors). chicken DT40 Tdp1-/-;hTDP1 cells + 20 nM CPT, ATP luminescence, 48 h. actives 12% (n = 420,000). Potency, µM (titrated, usually from 46.2 µM), inactives show at the highest dose activity change, negative = growth inhibition, most hits filed as inhibitors; note: potency is the fitted concentration of half-maximal effect; % is set by controls: 0 for no effect and ±100 for the full control effect; nearly all actives have a fitted effect of over 55% in size
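Chicken DT40 Tdp1-/- cells stably complemented with human TDP1 were seeded at 400 cells/well in medium containing 20 nM camptothecin, exposed to pin-transferred compounds, and grown at 37 °C for at least 48 hr. Viability was read as ATP luminescence.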
TDP1 block: inhibitors of human tyrosyl-DNA phosphodiesterase TDP1 | Q9NUW8 | recombinant TDP1, AlphaScreen DNA substrate cleavage | Potency, µM (highest dose often 130 µM), for the others: at the top dose activity change, negative = inhibition, hits mostly inhibitors | actives 0.28% (n = 350,000) | AID 485290; note: potency is the fitted concentration of half-maximal effect; % is set by controls: 0 for no effect and ±100 for the full control effect; nearly all actives have a fitted effect of over 40% in size
Target sequence (Q9NUW8 whole entry, looked up): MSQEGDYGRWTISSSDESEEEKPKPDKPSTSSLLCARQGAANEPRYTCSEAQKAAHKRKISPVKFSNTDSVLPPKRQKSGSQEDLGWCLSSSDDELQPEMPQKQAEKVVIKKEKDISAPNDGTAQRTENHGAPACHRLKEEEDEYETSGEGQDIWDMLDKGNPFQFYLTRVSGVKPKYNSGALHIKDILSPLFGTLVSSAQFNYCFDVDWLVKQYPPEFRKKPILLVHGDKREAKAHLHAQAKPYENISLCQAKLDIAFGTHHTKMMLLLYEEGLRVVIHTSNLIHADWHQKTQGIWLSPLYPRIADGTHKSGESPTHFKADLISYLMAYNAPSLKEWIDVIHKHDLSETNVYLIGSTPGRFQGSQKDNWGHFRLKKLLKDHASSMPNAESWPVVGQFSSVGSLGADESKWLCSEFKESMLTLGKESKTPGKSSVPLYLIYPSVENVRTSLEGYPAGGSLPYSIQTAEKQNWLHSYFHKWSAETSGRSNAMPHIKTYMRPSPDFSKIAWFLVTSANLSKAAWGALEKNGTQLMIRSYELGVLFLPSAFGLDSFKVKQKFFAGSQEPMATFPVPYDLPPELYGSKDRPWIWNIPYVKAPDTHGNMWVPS
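Signal: AlphaScreen proximity between streptavidin donor and anti-FITC acceptor beads on intact substrate. Reaction: Tdp1 1 nM, substrate 15 nM final, 5 min RT after 15 min compound preincubation.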
HepG2 viability: HepG2 cytotoxicity, counter-screen for TGF-b inhibitors; HepG2 CAGA-GFP viability, ATP luminescence, 18 h; Potency, µM (doses to about 46.1 µM), without a hit: top-dose activity change, negative = cytotoxicity, usual class: cytotoxic; actives 0.76% (n = 410,000); AID 588856; note: potency is the fitted concentration of half-maximal effect
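HepG2 CAGA-GFP cells (1000/well, DMEM with 1% FBS) received compound, then TGF-beta at 500 pg/mL final, and were incubated 18 hours at 37 degrees C. Viability was read by CellTiter-Glo luminescence. Media-only wells were set as complete cell-killing and DMSO as no toxicity.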
TDP1 cell noCPT: qHTS for Inhibitors of human tyrosyl-DNA phosphodiesterase 1 (TDP1): qHTS in cells in absence of CPT. DT40 Tdp1-/- hTDP1 cells, no CPT, ATP luminescence, 48 h. Potency, µM (highest dose often 46.2 µM), without a hit: at the highest dose activity change, negative = growth inhibition, hits mostly inhibitors. actives 15% (n = 420,000); note: potency is the fitted concentration of half-maximal effect; % is set by controls: 0 for no effect and ±100 for the full control effect; nearly all actives have a fitted effect of over 55% in size
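Seeded 400 DT40-hTDP1 cells/well (vehicle DMSO, no 20 nM CPT); pinned compounds; ≥48 hr at 37 °C; CellTiter-Glo luminescence as viability measure.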
* = called active by the depositor; i = inactive; u = inconclusive; x = not tested or not shown; [ ] = remark or other dose. Unless noted, calls come from the whole dose curve; as a rule, active = well fitted curve in the direction sought with a large enough effect; inconclusive = small, poorly fitted or top-dose-only effect, or another doubt; inactive = no such curve, though single readings can be large; an effect the other way counts as inactive or inconclusive.

SMILES	TGFb SMAD3 inh	IL-1B inflam inh	TDP1 cell CPT	TDP1 block	HepG2 viability	TDP1 cell noCPT
N#Cc1c(-c2ccccc2)cc(-c2ccc(O)cc2)nc1N	3.6%	-2.2	u	x	9.0%	u
COc1ccccc1NC(=O)CSc1nc2c(oc3ccccc32)c(=O)n1Cc1ccco1	-7.7%	x	14.6µM*	0.0%	-22.4%	u
CN(C(=O)/C=C/c1cnc2ccccc2c1)C1CCCCC1	4.1%	-57.9*	-19.2%	4.8%	-5.6%	u
COc1ccc(/C=N/NC(=O)NC23CC4CC(CC(C4)C2)C3)c(OC)c1	0.0%	-68.8*	u	x	-9.5%	23.1µM*
CCOc1ccc(-n2nnnc2SCC(=O)NNC(=O)c2ccco2)cc1	0.8%	19.0	16.4µM*	x	-0.2%	u
O=C(CCc1nc(-c2ccccc2)no1)NC1CCCCC1	-1.2%	24.6	-26.1%	0.0%	-19.2%	-17.0%
Cc1ccc(CN2C(=O)CSc3ccc(C(=O)NC4CC4)cc32)cc1	33.4%	-9.8	-7.1%	7.4%[0.0935 µM]	-6.3%	u
COc1ccc(/C=N\NC(=O)c2ccccc2)cc1COc1ccccc1	3.7%	i	u	2.9%[56.1 µM]	0.0%	u
C=CCN1c2ccccc2[C@]23C[C@@H](C(=O)OC)N(C(=O)c4cc(C)oc4C)C2=NC(C(=O)OC)=C(C(=O)OC)[C@H]13	-27.6%	-65.2*	u	14.6%[12.3 µM]	-17.0%	u
Cn1c(N2CCN(c3ccccn3)CC2)nc2c1c(=O)n(Cc1ccc(Cl)cc1)c(=O)n2C	-6.8%	-6.2	16.4µM*	7.3%	-20.0%	u
COc1cc2[nH]c(=O)n(Cc3ccc(C(=O)N4CCN(c5cc(Cl)ccc5C)CC4)cc3)c(=O)c2cc1OC	7.0%	x	2.31µM*	8.8%	-19.8%	5.17µM*
CC(C)c1ccc(C2C3=C(CC(c4ccco4)CC3=O)Nc3nc(C(F)(F)F)nn32)cc1 (stereo unspecified)	7.6%	x	x	3.7%	-1.6%	x
Cc1nc2ccc(NC(=O)c3ccc([N+](=O)[O-])cc3)cc2[nH]1	18.2%	3.2	u	x	0.2%	16.4µM*
CCCc1cc(=O)[nH]c(Nc2ccc(Cl)cc2)n1	u	-76.1*	u	-1.1%	-34.9%	16.4µM*
CC(C)[C@H](NC(=O)N1c2ccccc2NC(=O)[C@@H]1C(C)C)C(=O)N[C@@H](Cc1c[nH]c2ccccc12)C(=O)O	36.2%	23.3	-6.0%	x	18.5%	-3.2%
COc1ccc(-c2ccc3ccccc3n2)cc1OC	12.5%	-5.1	3.8%	-2.7%	-7.6%	u
COc1ncc2nc(-c3ccc(F)cc3)c(=O)n(Cc3ccc(F)cc3)c2n1	x	x	0.7%	x	x	-6.7%
COc1cc(CNC(C)c2ccccc2)cc(Br)c1OCc1ccccc1 (stereo unspecified)	u	-87.7*	-94.0%	x	-97.2%	9.2µM*
Cc1ccc(S(=O)(=O)N2CCOCC2)cc1NC(=O)CN1CCN(c2ccc(O)cc2)CC1	-7.7%	26.1	u	2.2%	16.0%	25.9µM*
N#CCOC(=O)[C@H](Cc1c[nH]c2ccccc12)NS(=O)(=O)c1ccc(Cl)cc1	u	33.6	-20.2%	x	-103.7%	-29.8%
FC(F)(F)c1ccc(-n2cnc3ccccc32)nc1	-8.6%	9.6	-19.6%	3.9%	-5.8%	6.3%
C#CCOCCOCCOCCNc1nc(N2CCN(C(=O)C(Cc3ccc(O)cc3)n3cc(C(N)CC(C)C)nn3)CC2)nc(N2CCN(C(=O)C(Cc3cc4ccccc4[nH]3)n3cc(C(N)C(C)CC)nn3)CC2)n1 (stereo unspecified)	x	x	x	6.4%	x	x
CCOC(=O)c1ccc(NC(=O)c2nc[nH]c2C(=O)N[C@@H](C)CO)cc1	-22.4%	u	-1.2%	x	1.6%	20.6µM*
O=C(CCCCCn1c(=O)[nH]c2ccccc2c1=O)NCCc1ccccc1	20.7%	x	0.291µM*	0.5%	2.2%	0.461µM*
CCOC(=O)N1CCC(N2Cc3cccc(C(=O)NC(C)c4ccc5c(c4)OCCO5)c3C2=O)CC1 (stereo unspecified)	28.4%	-21.8	u	6.5%	-8.8%	23.1µM*
SMILES	TGFb SMAD3 inh	IL-1B inflam inh	TDP1 cell CPT	TDP1 block	HepG2 viability	TDP1 cell noCPT
CN(C)c1ccc(C=O)c(Cl)c1	-24.6%	x	3.9%	x	-0.7%	0.4%
CCc1c(-c2cccc(Br)c2)ncn1Cc1cccc(-c2ccccc2)c1	x	-95.1*	u	x	x	23.1µM*
CCn1cc(C(=O)OCC(=O)Nc2cccc(Cl)c2C)c(=O)c2ccc(C)nc21	-15.2%	x	-4.6%	0.9%	-0.6%	-10.7%
COc1cc(N)c(Cl)cc1C(=O)OCC(=O)NC(=O)NCc1ccco1	3.8%	-1.2	1.8%	-14.5%	-59.9%	4.6%
COc1ccc(/C=N/NC(=S)Nc2cc(S(=O)(=O)N3CCOCC3)ccc2N2CCOCC2)cc1O	u	0.0	9.2µM*	8.0%	-29.9%	u
COc1ccc(CNC(=O)C/C(C)=N/NC(=O)COc2ccc(C)cc2Br)cc1	u	56.9	2.31µM*	0.5%	-1.4%	3.66µM*
CCOc1nc(NCCC2=CCCCC2)nc(N2CCOCC2)n1	1.8%	-20.0	u	-2.6%	-3.5%	u
